34 molecules from PubChem BioAssay (Tox21) can be followed below.

The structures appear in SMILES notation. Inconclusive results are not listed. Entries that show only a call come without a potency. Calls of active or inactive are those of the source. Unless noted, calls follow the shape of the full dose curve.

One assay can be described thus: qHTS assay for small molecule disruptors of the mitochondrial membrane potential - cell viability (AID 720634).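 Also: human HepG2 liver cancer cells; nearly all actives have a fitted effect of over 20% in size.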 The following applies: HepG2 viability, ATP luminescence (CellTiter-Glo), 1 h; series mostly up to 83.2 µM. The method in brief: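 Cells: HepG2, 2,000/well, attached overnight. Compound 1 hr, 37 C/5% CO2. +m-MPI dye, +CellTiter-Glo 30 min RT. Readout: luminescence (ATP).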
(In general: qHTS replaces the single test concentration by a dilution series.)
For the molecule `CCCCCCCCCCCl`, the Potency result was “inactive”.

Consider `CCC(C)OC(=O)N1CCCCC1CCO` (stereo unspecified), for which the Potency result is “inactive”.

In the case of `CCCCc1ccc2cccc(S(=O)(=O)O)c2c1`, the Potency result is “inactive”.

Consider `Nc1cc(N)cc(C(=O)O)c1`, for which the Potency result was “inactive”.

Regarding `N#CC1(O)CCCCC1`, the Potency result is “inactive”.

Regarding `CCCCN(CCO)CCO`, the Potency entry was “inactive”.

On to `CCCOCC(C)OCC(C)O` (stereo unspecified), for which the Potency result is “inactive”.

With `CCC(C(=O)NC(N)=O)c1ccccc1` (stereo unspecified), the Potency result was “inactive”.

For `c1ccc(SCCSc2ccccc2)cc1`, the Potency entry is “inactive”.

`CC(=O)OC(C)(C)C`: the Potency result was “inactive”.

Turning to `CC(=O)NC(Cc1ccccc1)C(=O)O` (stereo unspecified), the Potency entry was “inactive”.

Regarding `COc1cccc(OC)c1`, the Potency result is “inactive”.

In the case of `CCn1cc(C(=O)O)c(=O)c2cc(F)c(N3CCN(C)CC3)cc21`, the Potency entry is “inactive”.

On to `C[C@H](O)C(=O)Nc1c(I)c(C(=O)NC(CO)CO)c(I)c(C(=O)NC(CO)CO)c1I`, for which the Potency entry is “inactive”.

For the molecule `NS(=O)(=O)c1cc2c(cc1C(F)(F)F)NC(Cc1ccccc1)NS2(=O)=O` (stereo unspecified), the Potency result is “inactive”.

For `COc1cccc(Br)c1`, the Potency result was “inactive”.

For the molecule `Fc1ccccc1-c1ccccc1`, the Potency result was “inactive”.

As to `C=CCn1c(=O)n([C@@H]2O[C@H](CO)[C@@H](O)[C@H]2O)c2nc(N)[nH]c(=O)c21`, the Potency entry is “inactive”.

Turning to `CCCCCCOC(=O)c1ccccc1O`, the Potency result is “inactive”.

As to `CCCC(C)C(=O)O` (stereo unspecified), the Potency result was “inactive”.

On to `Cc1cc(C)c(NC(=O)CN(CC(=O)O)CC(=O)O)c(C)c1Br`, for which the Potency entry was “inactive”.

As to `NS(=O)(=O)c1cc2c(cc1Cl)NC(CSCc1ccccc1)=NS2(=O)=O`, the Potency result is “inactive”.

`N#CCc1ccccc1[N+](=O)[O-]`: the Potency entry is “inactive”.

Regarding `C=C(C)C(=O)OCCC(C)OC(=O)C(=C)C` (stereo unspecified), the Potency result is “inactive”.

For `Cc1ccc(N)cc1[N+](=O)[O-]`, the Potency entry is “inactive”.

`CO[Si](OC)(OC)OC`: the Potency entry was “inactive”.

For the molecule `CC(C)c1cccc(O)c1`, the Potency entry was “inactive”.

`CCCCCCCCCCC1CO1` (stereo unspecified): the Potency entry is “inactive”.

Consider `COc1cc(CCC(C)=O)ccc1O`, for which the Potency result was “inactive”.

Regarding `CC(C)CCCCCCN`, the Potency entry was “inactive”.

For `CCCCNc1ccccc1`, the Potency result is “inactive”.

`CC(C)(O)c1ccccc1`: the Potency entry was “inactive”.

In the case of `O=C(O)/C=C/c1ccc(Cn2ccnc2)cc1`, the Potency entry was “inactive”.

`Cc1ccccc1C(=O)O`: the Potency result is “inactive”.

A short description of a further assay: qHTS assay for small molecule disruptors of the mitochondrial membrane potential (AID 720635; active = well fitted inhibition curve with a large enough effect in the signal ratio in the repeat runs; the % refers to the signal ratio; also: potency is read from the fitted curve at half-maximal effect). The following applies: HepG2 mitochondrial membrane potential, Mito-MPS dye ratio; series mostly up to 83.2 µM. Summed up:
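HepG2 cells (2,000/well) attached overnight at 37C, then took compound for 1 hr at 37C, 5% CO2. Mito-MPS dye was added for 30 min; fluorescence was read at 490/535 nm (monomers) and 540/590 nm (aggregates).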
As for `CCCCCCCCCCCl`, the Potency result is “inactive”.

As to `Nc1cc(N)cc(C(=O)O)c1`, the Potency entry is “inactive”.

As to `CCC(C(=O)NC(N)=O)c1ccccc1` (stereo unspecified), the Potency entry is “inactive”.

`CC(=O)NC(Cc1ccccc1)C(=O)O` (stereo unspecified): the Potency result was “inactive”.

`COc1cccc(Br)c1`: the Potency entry is “inactive”.

With `C=CCn1c(=O)n([C@@H]2O[C@H](CO)[C@@H](O)[C@H]2O)c2nc(N)[nH]c(=O)c21`, the Potency entry was “inactive”.

Take `Cc1cc(C)c(NC(=O)CN(CC(=O)O)CC(=O)O)c(C)c1Br`: the Potency entry is “inactive”.

Take `N#CCc1ccccc1[N+](=O)[O-]`: the Potency result is “inactive”.

Regarding `Cc1ccc(N)cc1[N+](=O)[O-]`, the Potency result was “inactive”.

For `CC(C)c1cccc(O)c1`, the Potency is 64.4 µM (active).

`CC(C)CCCCCCN`: the Potency result was “inactive”.

For `Cc1ccccc1C(=O)O`, the Potency result is “inactive”.
